Screen size: about 420,000 compounds; about 64,000 (15%) were called active. Inconclusive results (about 27%) are left out. Calls come from the whole dose curve; as a rule, active = well fitted inhibition curve with a large enough effect; inconclusive = small, poorly fitted or top-dose-only effect; inactive = flat fitted curve, though single readings scatter. The list is a sample of the results. Entries that show only a call come without a potency.
test: qHTS for Inhibitors of human tyrosyl-DNA phosphodiesterase 1 (TDP1): qHTS in cells in absence of CPT; details: DT40 Tdp1-/- hTDP1 cells, no CPT, ATP luminescence, 48 h; activity change, negative = growth inhibition: at 46.2 µM (top of the series); note: nearly all actives have a fitted effect of over 55% in size
Procedure, shortened: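 Camptothecin absent (DMSO only). Human TDP1-complemented DT40 knockout cells, 400 cells/well, 37 °C for minimum 48 hr; ATP measured via CellTiter-Glo, 30 min dark incubation, luminescence.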
Potency is the fitted concentration of half-maximal effect.

Structure (SMILES) | Potency
Cc1ccc(S(=O)(=O)NC2CCCCCC2)cc1 | inactive
CCOc1ccc(NS(=O)(=O)c2ccc(C(=O)NCC(c3ccccc3OC)N3CCCC3)cc2)cc1 (stereo not drawn) | 18.4 µM (active)
CC(=O)N1CCC(C(=O)OCc2ccc(Cl)cc2)(c2ccccc2)CC1 | 11.6 µM (active)
CN(C)CCOC(=O)C(c1ccccc1)C1(O)CCCC1 (stereo not drawn) | inactive
CN1CCN(CC#CCC2(O)c3ccccc3-c3ccccc32)CC1 | inactive
O=c1cc(CCl)nc2scc(-c3ccccc3)n12 | 16.4 µM (active)
NS(=O)(=O)c1ccc(NC(=O)COC(=O)c2ccc(Cl)nc2)cc1 | inactive
Cc1cc(OCCCN2CCN(Cc3ccccc3)CC2)ccc1[N+](=O)[O-] | 11.6 µM (active)
COc1c(C(C)C)oc2cc3oc(=O)ccc3cc12 | inactive
CCCc1[nH]nc2c1C(C1CC=CCC1)C(C#N)=C(N)O2 (stereo not drawn) | 13 µM (active)
Fc1ccc(-c2ccc(NCCN3CCOCC3)nn2)cc1 | inactive
O=[N+]([O-])c1ccc(N2CCN(c3ccc(F)cc3)CC2)cn1 | inactive
CN1C(=O)[C@H]2[C@@H](C3CC3)N3C(=O)CN(Cc4ccccc4)C(=O)[C@@]3(C)[C@H]2C1=O | inactive
COc1ccc(/C=C2\SC(=S)N(CCC(=O)Nc3ccccn3)C2=O)cc1OC | inactive
O=C(c1cc2cc(F)ccc2[nH]1)N1CCN(c2ccc(F)cc2)CC1 | inactive
Nc1ncnc2c1ncn2C1CC(O)C(CO)O1 (stereo not drawn) | 4.61 µM (active)
O=C(CSc1nc2ccccc2c(=O)n1-c1ccc(F)cc1)NC1CC1 | inactive
N=c1c2c(-c3ccccc3)c(-c3ccccc3)n(Cc3ccccc3)c2ncn1CCCO | 18.4 µM (active)
Cc1c(CN2CCCCC2)c(O)n(CCO)c(=O)c1C#N | inactive
O=C1CC(=O)Nc2cc(S(=O)(=O)N3CCN(c4cccc(C(F)(F)F)c4)CC3)ccc2N1 | inactive
Cc1sc2nc(SCC(N)=O)n(C)c(=O)c2c1C | inactive
CCCc1c(-c2ccccc2F)ncn1Cc1ccccc1OC | 1.16 µM (active)
CC(=O)c1c(C)[nH]c(C(=O)OCC(=O)Nc2c(C)n(C)n(-c3ccccc3)c2=O)c1C | inactive

Structure (SMILES) | Potency
COc1cccc(C(CC(=O)NCCN2CCOCC2)NS(=O)(=O)c2ccc(C)cc2)c1OC (stereo not drawn) | inactive
CCCCOc1ccc(CON(C(C)=O)C(C)=O)cc1Cl | inactive
O=C(OCC(=O)N1CCN(c2ccccc2)CC1)c1ccc([N+](=O)[O-])s1 | 4.61 µM (active)
COC(=O)c1ccccc1NC(=O)CSc1nc2c(c(=O)[nH]1)CCC2 | inactive
C[C@H]1CN([C@@H](C)CO)C(=O)CCCn2cc(nn2)CO[C@@H]1CN(C)S(=O)(=O)c1ccc(-n2cccn2)cc1 | inactive
CCC(=O)c1cc2c(cc1NC(=O)c1cccs1)OCCO2 | inactive
COCC(C)NC(=O)c1ccc(Cl)c(Cl)c1 (stereo not drawn) | inactive
O=C(N/N=C/c1ccoc1)c1ccc(Cl)cc1Cl | inactive
CCO[C@H]1OC(C(=O)O)=C[C@@H](C2CCCCC2)[C@@H]1CCCO | inactive
CN1CCN(C(=O)N2c3ccccc3CCc3ccccc32)CC1 | inactive
O=C(Cc1cccc2ccccc12)NCCC1=CCCCC1 | 29.1 µM (active)
CC(=O)Oc1ccc(C)cc1N1C(=O)c2ccc(C(=O)O)cc2C1=O | inactive
CCS(=O)(=O)N(C)[C@@H]1c2cc(C#N)ccc2OC(C)(C)[C@H]1O | inactive
OC(COc1ccc(Br)cc1)CN1CCCC1 (stereo not drawn) | inactive
CC1CCCC(C)N1C(=O)CSc1nnnn1C1CCCC1 (stereo not drawn) | inactive
COc1cc(Cl)c(NC(=O)C(NS(=O)(=O)c2cccs2)C(C)C)c(OC)c1 (stereo not drawn) | inactive
C/C(=N\NC(=O)CNc1cccc2ccccc12)c1ccc(Br)s1 | 8.2 µM (active)
Cc1ccc(-n2nc3ccc(NC(=O)/C=C/c4ccco4)cc3n2)cc1C | 18.4 µM (active)
CCOC(=O)c1c(N)n(-c2cccc(C)c2C)c2nc3ccccc3nc12 | inactive
Cc1ccc(OCCCC(=O)Nc2ccc(N3CCOCC3)cc2)cc1 | inactive
CCOC(=O)c1ccc(NC(=O)CSc2nc3c([nH]c4ccccc43)c(=O)n2C)cc1 | 9.2 µM (active)
COc1ccccc1CC(=O)Nc1ccc([N+](=O)[O-])cc1OC | inactive
CCCN(CCC)c1c([N+](=O)[O-])c(=O)oc2ccccc12 | inactive

Structure (SMILES) | Potency
C=CCOc1ccc(Cl)cc1CNCCCN1CCOCC1 | inactive
COc1ccc(-n2ccn(CC(=O)Nc3ccc(C)c(C)c3)c(=O)c2=O)cc1OC | inactive
O=C1CC(Cc2ccc(Cl)cc2)C(=O)N1c1cc(Cl)ccn1 (stereo not drawn) | inactive
OCCN1CCN(C(=S)c2ccc(-c3ccccc3)cc2)CC1 | inactive
Cc1cc(NC(=O)CN2C(=O)NC(CC(C)C)C2=O)no1 (stereo not drawn) | inactive
Cc1c(C)c2ccc(OCC(=O)N3CCC(C(=O)O)CC3)c(C)c2oc1=O | inactive
CNC[C@@H]1Oc2c(NS(C)(=O)=O)cccc2C(=O)N([C@@H](C)CO)C[C@H]1C | inactive
COCCNC(=O)c1ccccc1NS(=O)(=O)c1ccc(C)c([N+](=O)[O-])c1 | inactive
C/C(=C\C(=O)c1ccc(Br)cc1)N1CCCCC1 | inactive
COc1ccc(S(=O)(=O)N2CCN(C)CC2)c(C)c1 | inactive
CC1(C)CN(c2ccc(-c3ccnc4ncnn34)cc2)C1=O | inactive
CCOC(=O)C1CCCN(C(=O)c2cccc(S(=O)(=O)N3CCOCC3)c2)C1 (stereo not drawn) | inactive
Cc1cccc(NC(=O)C2CCCN(C(=O)Nc3ccc(F)cc3)C2)c1C (stereo not drawn) | inactive
CCC(C)OC(=O)C(C)Oc1ccc(-c2ccccc2)cc1 (stereo not drawn) | inactive
COc1cccc(NC(=S)NCCCN2CCOCC2)c1 | inactive
COc1cc(CCC(=O)Nc2ccncc2Cl)cc(OC)c1OC | inactive
CCOC(=O)C(C)n1cnc2c(nnn2-c2ccc(F)cc2)c1=O (stereo not drawn) | inactive
COC(=O)CC1Oc2ccccc2-n2cc(-c3ccccc3)nc21 (stereo not drawn) | 20.6 µM (active)
CC(=O)NC1C(Oc2ccc(C=O)cc2)OC(COC(C)=O)C(OC(C)=O)C1OC(C)=O (stereo not drawn) | inactive
COc1ccc(CNC(=O)Cn2nnc(-c3ccc(S(C)(=O)=O)cc3)n2)cc1 | inactive
N#Cc1nc(COc2ccc(-c3ccccc3)cc2)oc1NCc1cccnc1 | 25.9 µM (active)
Cc1cc(C)cc(NC(=O)C(OC(=O)c2ccc(O)cc2)c2ccccc2)c1 (stereo not drawn) | inactive

— PubChem BioAssay AID686978 (National Center for Advancing Translational Sciences (NCATS), 2013)
